Test [1] is described as follows: NCI Yeast Anticancer Drug Screen. Data for the rad50 strain (AID 155).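 Also: 0% = growth of vehicle-only cultures of the same strain.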 The note with it: S. cerevisiae rad50 strain growth inhibition, active compounds read high. In a few lines:
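DNA repair mutant yeast, compound exposure, growth read-out; inhibition is taken relative to vehicle.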

Test [2] in a line: NCI Yeast Anticancer Drug Screen. Data for the mec2-1 strain (AID 157). The note with it: S. cerevisiae mec2-1 strain, active compounds read high. In a few lines:
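Cells of the genetically defined mec2-1 yeast strain are incubated with test compound. Inhibition of growth is calculated against vehicle-treated controls.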

Test [3] can be described thus: NCI Yeast Anticancer Drug Screen. Data for the sgs1 mgt1 strain (AID 161).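 Also: 0% = growth of cultures given vehicle only.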 The note with it: S. cerevisiae sgs1 mgt1 strain, active compounds read high. A digest of the protocol: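 Test agents were incubated with a DNA-repair-mutant yeast strain. Growth was then read and compared against vehicle-treated controls.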
Test [4] is described as follows: NCI Yeast Anticancer Drug Screen. Data for the cln2 rad14 strain (AID 165).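 Also: 0% = growth equal to vehicle treated cultures.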 Conditions: S. cerevisiae cln2 rad14 strain, active compounds read high. A digest of the protocol: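 The screen exposed genetically defined yeast (cln2 rad14) to test compounds and scored growth inhibition relative to vehicle-treated controls.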
A short description of test [5]: NCI Yeast Anticancer Drug Screen. Data for the bub3 strain (AID 167). The note with it: S. cerevisiae bub3 mutant strain, active compounds read high. A digest of the protocol: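 In this screen, a yeast mutant lacking normal mitotic checkpoint function is challenged with compound. Relative growth versus vehicle gives the inhibition value.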
A short description of test [6]: NCI Yeast Anticancer Drug Screen. Data for the mlh1 rad18 strain (AID 175). The note with it: S. cerevisiae mlh1 rad18 strain growth inhibition, active compounds read high. In a few lines: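 Compound-treated yeast growth, normalised to vehicle controls. Strain bears defined DNA repair mutations.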
Where [7] appears, read: at 5.0 µM (retest, dose inferred, filed as 0.5).
[8] abbreviates: at 50.0 µM (retest, dose inferred, filed as 5.0).

About 79,000 compounds went through this panel and 15% of them were active in at least one assay; those are over-represented in the sample as a whole. A number with no mark means an inactive call. Calls of active or inactive are those of the source. Rule as the data show it: active = growth inhibition above about 70%; inactive = the rest.

`CN(C)CC(O)c1cc(-c2ccc(Cl)c(Cl)c2)nc2c(Cl)cc(Cl)cc12` (stereo not given): the growth inhibition in test [1] (setting [7]) was 3%; in test [1] (setting [8]), 98% (active); in test [1] (at 50.0 µM), 97.8% (active); in test [2] (setting [7]) it was -3%; in test [2] (setting [8]), 99% (active); in test [2] (at 50.0 µM), 98.5% (active). For the same molecule, the growth inhibition in test [3] (setting [7]) was -9%; in test [3] (setting [8]), 99% (active); in test [3] (at 50.0 µM), 98.5% (active); in test [4] (setting [7]), -4%; in test [4] (setting [8]), 97% (active); in test [4] (at 50.0 µM) it was 98.2% (active). Further, the growth inhibition was 0% in test [5] (setting [7]); 75% (active) in test [5] (setting [8]); 98.3% (active) in test [5] (at 50.0 µM); 1% in test [6] (setting [7]); 98% (active) in test [6] (setting [8]); 98% (active) in test [6] (at 50.0 µM).
Consider `Cc1nn(C(=S)S)c(C)c1N=Nc1ccc(Br)cc1`, for which the growth inhibition was 14% in test [1] (setting [7]); 97% (active) in test [1] (setting [8]); 99.4% (active) in test [1] (at 50.0 µM); 0% in test [2] (setting [7]); 99% (active) in test [2] (setting [8]); 99.6% (active) in test [2] (at 50.0 µM). Besides, the growth inhibition was 8% in test [3] (setting [7]); 99% (active) in test [3] (setting [8]); 99.2% (active) in test [3] (at 50.0 µM); -7% in test [4] (setting [7]); 98% (active) in test [4] (setting [8]); 99.4% (active) in test [4] (at 50.0 µM). The growth inhibition in test [5] (setting [7]) was -2%; in test [5] (setting [8]), 98% (active); in test [5] (at 50.0 µM) it was 82.2% (active); in test [6] (setting [7]), 0%; in test [6] (setting [8]), 99% (active); in test [6] (at 50.0 µM), 99.2% (active).
`COc1ccc(/C=C/c2ccnc3ccccc23)cc1`: the growth inhibition in test [1] (setting [7]) was 24%; in test [1] (setting [8]), 98% (active); in test [1] (at 50.0 µM) it was 90.3% (active); in test [2] (setting [7]), 20%; in test [2] (setting [8]), 99% (active); in test [2] (at 50.0 µM), 92.2% (active). The growth inhibition is 22% in test [3] (setting [7]); 99% (active) in test [3] (setting [8]); 89.7% (active) in test [3] (at 50.0 µM); 25% in test [4] (setting [7]); 96% (active) in test [4] (setting [8]); 89% (active) in test [4] (at 50.0 µM). The growth inhibition in test [5] (setting [7]) was 48%; in test [5] (setting [8]) it was 99% (active); in test [5] (at 50.0 µM) it was 86.5% (active); in test [6] (setting [7]), 29%; in test [6] (setting [8]), 98% (active); in test [6] (at 50.0 µM) it was 86% (active).
For the molecule `CCCCCc1cc(C(=O)OC/C(C)=N/O)c2ccccc2n1`, the growth inhibition in test [1] (setting [7]) was -5%; in test [1] (setting [8]), 90% (active); in test [1] (at 50.0 µM), 97.2% (active); in test [2] (setting [7]), -9%; in test [2] (setting [8]), 95% (active); in test [2] (at 50.0 µM), 97.5% (active). In addition, the growth inhibition in test [3] (setting [7]) is -6%; in test [3] (setting [8]), 91% (active); in test [3] (at 50.0 µM), 96.5% (active); in test [4] (setting [7]), -5%; in test [4] (setting [8]), 92% (active); in test [4] (at 50.0 µM), 83.2% (active). Besides, the growth inhibition is -6% in test [5] (setting [7]); 93% (active) in test [5] (setting [8]); 97.8% (active) in test [5] (at 50.0 µM); -6% in test [6] (setting [7]); 93% (active) in test [6] (setting [8]); 97.4% (active) in test [6] (at 50.0 µM).
As for `CN(C)C=C1C(Cl)=C(C=O)CC(C=O)=C1Cl`, the growth inhibition is 2% in test [1] (setting [7]); 24% in test [1] (setting [8]); 12.3% in test [1] (at 50.0 µM); 3% in test [2] (setting [7]); 26% in test [2] (setting [8]); 23.1% in test [2] (at 50.0 µM). The growth inhibition in test [3] (setting [7]) is 3%; in test [3] (setting [8]), 36%; in test [3] (at 50.0 µM), 63.7%; in test [4] (setting [7]) it was -2%; in test [4] (setting [8]), 3%; in test [4] (at 50.0 µM), 40.3%. Moreover, the growth inhibition in test [5] (setting [7]) was -2%; in test [5] (setting [8]), 9%; in test [5] (at 50.0 µM), 18.5%; in test [6] (setting [7]), 0%; in test [6] (setting [8]) it was -12%; in test [6] (at 50.0 µM), 89.5% (active).
Take `CCN(CC)CCC(=O)OC1C(C)=CC(C)C(=O)CC(C(C)CC2CCC(O)C(OC)C2)OC(=O)C2CCCCN2C(=O)C(=O)[C@@]2(O)OC(CCC2C)CC(OC)\C(C)=C/C=C/C=C/C(C)CC(C)C(=O)C1OC` (stereo not given in full): the growth inhibition in test [1] (setting [7]) was 40%; in test [1] (setting [8]), 97% (active); in test [1] (at 50.0 µM), 90.9% (active); in test [2] (setting [7]), 26%; in test [2] (setting [8]) it was 98% (active); in test [2] (at 50.0 µM), 93% (active). The growth inhibition is 96% (active) in test [3] (setting [7]); 96% (active) in test [3] (setting [8]); 93.4% (active) in test [3] (at 50.0 µM); 94% (active) in test [4] (setting [7]); 95% (active) in test [4] (setting [8]); 87.7% (active) in test [4] (at 50.0 µM). In addition, the growth inhibition was 53% in test [5] (setting [7]); 98% (active) in test [5] (setting [8]); 92.8% (active) in test [5] (at 50.0 µM); 97% (active) in test [6] (setting [7]); 97% (active) in test [6] (setting [8]); 92.2% (active) in test [6] (at 50.0 µM).
For the molecule `CCOC(=O)C(C#N)NC(C)=O` (stereo not given), the growth inhibition in test [1] (setting [7]) was 3%; in test [1] (setting [8]), 1%; in test [1] (at 50.0 µM) it was 68%; in test [2] (setting [7]), 0%; in test [2] (setting [8]), 1%; in test [2] (at 50.0 µM), 49.3%. The growth inhibition in test [3] (setting [7]) was 0%; in test [3] (setting [8]), 1%; in test [3] (at 50.0 µM), 75.4% (active); in test [4] (setting [7]) it was -1%; in test [4] (setting [8]), 0%; in test [4] (at 50.0 µM), 3.05%. Also, the growth inhibition was 0% in test [5] (setting [7]); -5% in test [5] (setting [8]); 69% in test [5] (at 50.0 µM); 3% in test [6] (setting [7]); 3% in test [6] (setting [8]); 57.8% in test [6] (at 50.0 µM).
`Cc1nc2c([N+](=O)[O-])c(N3CCCCC3)c([N+](=O)[O-])cc2[nH]1`: the growth inhibition in test [1] (setting [7]) is 10%; in test [1] (setting [8]) it was 97% (active); in test [1] (at 50.0 µM), 98.8% (active); in test [2] (setting [7]), 13%; in test [2] (setting [8]), 98% (active); in test [2] (at 50.0 µM) it was 99% (active). Further, the growth inhibition in test [3] (setting [7]) is 13%; in test [3] (setting [8]), 98% (active); in test [3] (at 50.0 µM), 99.1% (active); in test [4] (setting [7]), 17%; in test [4] (setting [8]), 94% (active); in test [4] (at 50.0 µM) it was 97.7% (active). Also, the growth inhibition was 0% in test [5] (setting [7]); 83% (active) in test [5] (setting [8]); 98.7% (active) in test [5] (at 50.0 µM); 8% in test [6] (setting [7]); 98% (active) in test [6] (setting [8]); 99.1% (active) in test [6] (at 50.0 µM).
Take `CCCCCCCCCCCCCCCCCC[n+]1cccc(C(=O)c2ccccc2)c1`: the growth inhibition in test [1] (setting [7]) is 58%; in test [1] (setting [8]), 99% (active); in test [1] (at 50.0 µM), 99.3% (active); in test [2] (setting [7]), 92% (active); in test [2] (setting [8]), 100% (active); in test [2] (at 50.0 µM), 99.5% (active). Moreover, the growth inhibition was 97% (active) in test [3] (setting [7]); 99% (active) in test [3] (setting [8]); 99.5% (active) in test [3] (at 50.0 µM); 56% in test [4] (setting [7]); 98% (active) in test [4] (setting [8]); 97.3% (active) in test [4] (at 50.0 µM). Moreover, the growth inhibition in test [5] (setting [7]) is 68%; in test [5] (setting [8]), 99% (active); in test [5] (at 50.0 µM), 98.7% (active); in test [6] (setting [7]), 98% (active); in test [6] (setting [8]) it was 99% (active); in test [6] (at 50.0 µM) it was 99.5% (active).
As to `COc1cccc(NC(=S)NC(Cc2ccccc2)c2ccccc2)c1` (stereo not given), the growth inhibition in test [1] (setting [7]) is -7%; in test [1] (setting [8]), 88% (active); in test [1] (at 50.0 µM), 80.2% (active); in test [2] (setting [7]), -10%; in test [2] (setting [8]) it was 88% (active); in test [2] (at 50.0 µM) it was 74.1% (active). Moreover, the growth inhibition was -7% in test [3] (setting [7]); 90% (active) in test [3] (setting [8]); 83.9% (active) in test [3] (at 50.0 µM); 19% in test [4] (setting [7]); 88% (active) in test [4] (setting [8]); 70% (active) in test [4] (at 50.0 µM). Besides, the growth inhibition in test [5] (setting [7]) was -2%; in test [5] (setting [8]) it was 90% (active); in test [5] (at 50.0 µM), 77.2% (active); in test [6] (setting [7]), -7%; in test [6] (setting [8]), 88% (active); in test [6] (at 50.0 µM), 72.4% (active).

The record behind these values is PubChem BioAssay (NCI).
